Records with an inconclusive call do not appear. The source made the active and inactive calls. Calls follow the shape of the dose curve; as a rule, active = well fitted cell-killing curve with a large enough effect; inconclusive = small, poorly fitted or top-dose-only effect, or effect the other way; inactive = flat fitted curve, though single readings scatter.
Test system: SKOV3
Assay: Primary qHTS to identify gynecologic anti-cancer compounds using libraries of approved drugs and bioactive compounds (AID 1345084); also: nearly all actives have a fitted effect of over 55% in size
Conditions: Gynecologic cancer cell panel viability, ATPlite luminescence, 48 h; series mostly up to 57.5 µM; activity change, negative = cytotoxicity: at the top concentration
Method in brief: (§1)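 Cells, 1,000 per well, plated 16 h, then exposed 48 h at 37 C to compounds. Viability by ATPlite luminescence after 15 min at room temperature.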
% is scaled to controls: 0 for no effect and ±100 for the full control effect; potency is read from the fitted curve at half-maximal effect.

SMILES | activity change, negative = cytotoxicity | Potency
COCCOc1cnc2ccn([C@H](C)c3nnc4c(F)cc(-c5cnn(C)c5)cn34)c(=O)c2c1 | -11.3% (inactive) | 
CC(CCC1(O)OC2CC3C4CCC5CC(O[C@@H]6O[C@H](CO)[C@@H](O)[C@H](O)[C@H]6O[C@@H]6O[C@@H](C)[C@H](O)[C@@H](O)[C@H]6O)C(O)CC5(C)C4CCC3(C)C2C1C)CO[C@@H]1O[C@H](CO)[C@@H](O)[C@H](O)[C@H]1O (stereo partly specified) | 3.64% [at 11.6 µM] (inactive) | 
CC1=CC(=O)CC(C)(C)[C@@]1(O)CC[C@@H](C)O[C@@H]1O[C@H](CO)[C@@H](O)[C@H](O)[C@H]1O | 12.1% [at 38.5 µM] (inactive) | 
C=C1[C@@H]2CC[C@@H]3[C@@](CCC4C(C(=O)O)(C(=O)O)C[C@@H](O[C@@H]5O[C@H](CO)[C@@H](O)[C@H](O)[C@H]5OC(=O)CC(C)C)C[C@]43C)(C2)[C@H]1O (stereo partly specified) | -42% [at 25.3 µM] (inactive) | 
C/C=C(\C)C(=O)O[C@H]1[C@@H](O[C@]2(COC(=O)CC(C)C)O[C@H](COC(=O)C(C)CC)[C@@H](OC(C)=O)[C@@H]2O)O[C@H](COC(C)=O)[C@@H](O)[C@@H]1O (stereo partly specified) | 28.2% [at 25.3 µM] (inactive) | 
CCn1c(=O)c(-c2ccn[nH]2)cc2c(C)nc(N)nc21 |  | 10 µM (active)
C/C=C/C=C/C(O)=C1\C(O)=C(C)C(=O)[C@@]2(C)OC(=O)[C@@](C)(NC(=O)/C=C/C(=O)O)[C@@H]12 | 2.44% [at 25.3 µM] (inactive) | 
CC1(C)CC[C@]2(C(=O)O)CC[C@]3(C)C(=CCC4[C@@]5(C)CC[C@H](O[C@@H]6O[C@H](C(=O)O)[C@@H](O[C@@H]7OC[C@@H](O)[C@H](O)[C@H]7O)[C@H](O)[C@H]6O)C(C)(C)C5CC[C@]43C)C2C1O (stereo partly specified) | 18% [at 25.3 µM] (inactive) | 
NC(=O)c1cccc2cn(-c3ccc(C4CCCNC4)cc3)nc12 (stereo unspecified) | 0.0752% (inactive) | 
CN(C)c1nc(NC2CCC(NCCc3ccc(Br)cc3OC(F)(F)F)CC2)nc2ccccc12 (stereo unspecified) |  | 14.1 µM (active)
Cc1c(CN2CCN(C(=O)C(C)O)CC2)sc2c(N3CCOCC3)nc(-c3cnc(N)nc3)nc12 (stereo unspecified) |  | 1 µM (active)
C=C[C@]1(C)C[C@H](O)[C@@H]2[C@H](OC(=O)[C@@H]2C)C1/C(C)=C/O[C@@H]1O[C@H](CO)[C@@H](O)[C@H](O)[C@H]1O (stereo partly specified) | 0% [at 25.3 µM] (inactive) | 
Cc1nc(NC(=O)N2CCCC2C(N)=O)sc1-c1csc(C(C)(C)C)n1 (stereo unspecified) |  | 3.16 µM (active)
O=C1CCC=CC1(O)C(=O)OCc1ccccc1O[C@@H]1O[C@H](CO)[C@@H](O)[C@H](O)[C@H]1O (stereo partly specified) | 2.13% [at 25.3 µM] (inactive) | 
O=C(NCc1ccc(F)cc1)C(=O)c1c[nH]c2ccccc12 | -0.34% (inactive) | 
Nc1nc2c(c(N3CCNCC3)n1)CCC1=C2[C@@H]2CCCC[C@@H]2O1 | -5.55% (inactive) | 
CC1(C)CCC[C@@]2(C)C1[C@H](OC(=O)/C=C/C=C/C(=O)O)C=C1COC(=O)[C@@]12O (stereo partly specified) | -3.06% [at 38.5 µM] (inactive) | 
C[C@@H]1CC[C@]2(C(=O)O[C@@H]3O[C@H](CO)[C@@H](O)[C@H](O)[C@H]3O)CC[C@]3(C)C(=CCC4[C@@]5(C)C[C@@H](O)[C@H](O)[C@](C)(C(=O)O)C5CC[C@]43C)[C@@H]2[C@]1(C)O (stereo partly specified) | 6.51% [at 25.3 µM] (inactive) | 
COc1cc2nc(N3CCC(N4CCCCC4)CC3)nc(NC3CCCCCC3)c2cc1OC |  | 22.4 µM (active)
FC(F)(F)c1cc(-c2ncn(/C=C\c3nnco3)n2)cc(C(F)(F)F)c1 | -8.48% (inactive) | 
CCCCNc1ccc(-c2ccc(CN3CCOCC3)cn2)c(NC2CCC(O)CC2)c1 (stereo unspecified) | -9.67% [at 25.3 µM] (inactive) | 
CC1(CCOC2OC(CO)C(O)C(O)C2O)CCC23OC2(C1)C(O)CC1C(C)(C(=O)O)CCCC13C (stereo unspecified) | -2.29% [at 25.3 µM] (inactive) | 
CC(C)c1cc2c(c(O)c1O)[C@@]13CCCC(C)(C)[C@@H]1[C@H](OC3=O)C2=O | 37.4% [at 38.5 µM] (inactive) | 
CC(=O)OC1/C(C)=C/C(=O)C(OC(C)=O)C(C)(C)/C=C/C(C)C(=O)C2(OC(C)=O)CC(C)C(OC(=O)c3ccccc3)C12 (stereo unspecified) | -23.1% [at 25.3 µM] (inactive) | 
NC(=O)c1csc(C2OC(CO)C(O)C2O)n1 (stereo unspecified) | 0.0356% (inactive) | 
CC(=O)N1CCN(Cc2ccc([C@H](C)Nc3nccc(N4C(=O)OC[C@@H]4C(C)C)n3)cc2)CC1 | 10.8% (inactive) | 
C[C@@H]1O[C@@H](O[C@H]2[C@H](OC(=O)[C@]34CCC(C)(C)C[C@H]3C3=CCC5[C@@]6(C)C[C@H](O)[C@H](O[C@@H]7O[C@H](CO)[C@@H](O)[C@H](O)[C@H]7O)[C@@](C)(CO)C6[C@H](O)C[C@@]5(C)[C@]3(C)CC4)OC[C@H](O)[C@@H]2O)[C@H](O)[C@H](O)[C@H]1O[C@@H]1OC[C@@H](O)[C@H](O[C@@H]2OC[C@](O)(CO)[C@H]2O)[C@H]1O (stereo partly specified) | 1.77% [at 6.55 µM] (inactive) | 

Test system: Tov-21-G
Assay: as above
Conditions: Gynecologic cancer cell panel viability, ATPlite luminescence, 48 h; series mostly up to 57.5 µM; activity change, negative = cytotoxicity: at the top concentration
Method in brief: as §1

SMILES | activity change, negative = cytotoxicity | Potency
COCCOc1cnc2ccn([C@H](C)c3nnc4c(F)cc(-c5cnn(C)c5)cn34)c(=O)c2c1 | 5.34% (inactive) | 
CC(CCC1(O)OC2CC3C4CCC5CC(O[C@@H]6O[C@H](CO)[C@@H](O)[C@H](O)[C@H]6O[C@@H]6O[C@@H](C)[C@H](O)[C@@H](O)[C@H]6O)C(O)CC5(C)C4CCC3(C)C2C1C)CO[C@@H]1O[C@H](CO)[C@@H](O)[C@H](O)[C@H]1O (stereo partly specified) | 6.58% [at 11.6 µM] (inactive) | 
CC1=CC(=O)CC(C)(C)[C@@]1(O)CC[C@@H](C)O[C@@H]1O[C@H](CO)[C@@H](O)[C@H](O)[C@H]1O | 6.19% [at 38.5 µM] (inactive) | 
C=C1[C@@H]2CC[C@@H]3[C@@](CCC4C(C(=O)O)(C(=O)O)C[C@@H](O[C@@H]5O[C@H](CO)[C@@H](O)[C@H](O)[C@H]5OC(=O)CC(C)C)C[C@]43C)(C2)[C@H]1O (stereo partly specified) | -25.4% [at 25.3 µM] (inactive) | 
C/C=C(\C)C(=O)O[C@H]1[C@@H](O[C@]2(COC(=O)CC(C)C)O[C@H](COC(=O)C(C)CC)[C@@H](OC(C)=O)[C@@H]2O)O[C@H](COC(C)=O)[C@@H](O)[C@@H]1O (stereo partly specified) | -3.53% [at 25.3 µM] (inactive) | 
C/C=C/C=C/C(O)=C1\C(O)=C(C)C(=O)[C@@]2(C)OC(=O)[C@@](C)(NC(=O)/C=C/C(=O)O)[C@@H]12 | -0.151% [at 25.3 µM] (inactive) | 
CC1(C)CC[C@]2(C(=O)O)CC[C@]3(C)C(=CCC4[C@@]5(C)CC[C@H](O[C@@H]6O[C@H](C(=O)O)[C@@H](O[C@@H]7OC[C@@H](O)[C@H](O)[C@H]7O)[C@H](O)[C@H]6O)C(C)(C)C5CC[C@]43C)C2C1O (stereo partly specified) | 13.8% [at 25.3 µM] (inactive) | 
NC(=O)c1cccc2cn(-c3ccc(C4CCCNC4)cc3)nc12 (stereo unspecified) | -4.75% (inactive) | 
Cc1c(CN2CCN(C(=O)C(C)O)CC2)sc2c(N3CCOCC3)nc(-c3cnc(N)nc3)nc12 (stereo unspecified) |  | 2.24 µM (active)
C=C[C@]1(C)C[C@H](O)[C@@H]2[C@H](OC(=O)[C@@H]2C)C1/C(C)=C/O[C@@H]1O[C@H](CO)[C@@H](O)[C@H](O)[C@H]1O (stereo partly specified) | 15.1% [at 25.3 µM] (inactive) | 
Cc1nc(NC(=O)N2CCCC2C(N)=O)sc1-c1csc(C(C)(C)C)n1 (stereo unspecified) | -29.5% (inactive) | 
O=C1CCC=CC1(O)C(=O)OCc1ccccc1O[C@@H]1O[C@H](CO)[C@@H](O)[C@H](O)[C@H]1O (stereo partly specified) | -27.5% [at 25.3 µM] (inactive) | 
O=C(NCc1ccc(F)cc1)C(=O)c1c[nH]c2ccccc12 | -0.308% (inactive) | 
Nc1nc2c(c(N3CCNCC3)n1)CCC1=C2[C@@H]2CCCC[C@@H]2O1 | -24.6% (inactive) | 
CC1(C)CCC[C@@]2(C)C1[C@H](OC(=O)/C=C/C=C/C(=O)O)C=C1COC(=O)[C@@]12O (stereo partly specified) | 3.42% [at 38.5 µM] (inactive) | 
C[C@@H]1CC[C@]2(C(=O)O[C@@H]3O[C@H](CO)[C@@H](O)[C@H](O)[C@H]3O)CC[C@]3(C)C(=CCC4[C@@]5(C)C[C@@H](O)[C@H](O)[C@](C)(C(=O)O)C5CC[C@]43C)[C@@H]2[C@]1(C)O (stereo partly specified) | 8.9% [at 25.3 µM] (inactive) | 
FC(F)(F)c1cc(-c2ncn(/C=C\c3nnco3)n2)cc(C(F)(F)F)c1 | -16.7% (inactive) | 
CCCCNc1ccc(-c2ccc(CN3CCOCC3)cn2)c(NC2CCC(O)CC2)c1 (stereo unspecified) | -1.21% [at 25.3 µM] (inactive) | 
CC1(CCOC2OC(CO)C(O)C(O)C2O)CCC23OC2(C1)C(O)CC1C(C)(C(=O)O)CCCC13C (stereo unspecified) | 1.91% [at 25.3 µM] (inactive) | 
CC(C)c1cc2c(c(O)c1O)[C@@]13CCCC(C)(C)[C@@H]1[C@H](OC3=O)C2=O | 17.6% [at 38.5 µM] (inactive) | 
CC(=O)OC1/C(C)=C/C(=O)C(OC(C)=O)C(C)(C)/C=C/C(C)C(=O)C2(OC(C)=O)CC(C)C(OC(=O)c3ccccc3)C12 (stereo unspecified) | -11.7% [at 25.3 µM] (inactive) | 
NC(=O)c1csc(C2OC(CO)C(O)C2O)n1 (stereo unspecified) | -26.5% (inactive) | 
CC(=O)N1CCN(Cc2ccc([C@H](C)Nc3nccc(N4C(=O)OC[C@@H]4C(C)C)n3)cc2)CC1 | -13.6% (inactive) | 
C[C@@H]1O[C@@H](O[C@H]2[C@H](OC(=O)[C@]34CCC(C)(C)C[C@H]3C3=CCC5[C@@]6(C)C[C@H](O)[C@H](O[C@@H]7O[C@H](CO)[C@@H](O)[C@H](O)[C@H]7O)[C@@](C)(CO)C6[C@H](O)C[C@@]5(C)[C@]3(C)CC4)OC[C@H](O)[C@@H]2O)[C@H](O)[C@H](O)[C@H]1O[C@@H]1OC[C@@H](O)[C@H](O[C@@H]2OC[C@](O)(CO)[C@H]2O)[C@H]1O (stereo partly specified) | -2.34% [at 6.55 µM] (inactive) | 
